From PubChem BioAssay (NCI)
Compounds without any hit were thinned out: in the full panel of roughly 83,000, 20% have a hit.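 Assay: single dose, 48 h. Readout: percent growth (0 = no net growth; negative = cell death). Active: <10.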 A number with no mark means an inactive call. The source made the active and inactive calls.

The compounds below were run on NCI-H322M lung (assay: NCI-60 one-dose screen, 48 h (100 = growth as untreated, 0 = no growth, -100 = all killed)). Conditions: 10 µM unless noted.

Question: How did the growth turn out when `CC(C)Cc1ccc(C(C)C(=O)NCc2ccc(Cn3c(=O)sn(-c4ccc(Cl)cc4)c3=O)cc2)cc1` (stereo unspecified) was run?
Answer: 90.2%

Question: How did the growth turn out when `COc1ccc(Cn2nc3c(c2-c2cc(OC)c(OC)c(OC)c2)-c2oncc2CC3)cc1` was run?
Answer: 99%

Question: With `Cc1ccc(C(c2c(O)c3cc(Br)ccc3[nH]c2=O)c2c(O)c3cc(Br)ccc3[nH]c2=O)cc1` as the compound, how does the growth read?
Answer: 96.7%

Question: With `CN1CCN(Cc2ccc(NC(=O)c3cncc(C#Cc4cnccc4C(F)(F)F)c3)cc2C(F)(F)F)CC1` as the compound, how does the growth read?
Answer: 107%

Question: `COc1ccc(/C=C/c2n[nH]c3ccc(N4CCOC4=O)cc23)cc1` was tested. Which growth did it give?
Answer: 8.47% (active)

Question: With `COc1cc2nnn3c4ncccc4c(N=O)c3c2cc1OC` as the compound, how does the growth read?
Answer: 78.6%

Question: For `Cc1cc2nc(-c3ccccc3)c(-c3ccccc3)nc2cc1C`, which growth is on record?
Answer: 112%

Question: `Cc1ccc2[nH]c(=O)cc(-n3nncc3COc3ccc(C=O)cc3)c2c1` was tested. Which growth did it give?
Answer: 103%

Question: Which growth does the source give for `CCCOc1nc(SCCC)nc2c1cnn2-c1ccccc1` here?
Answer: 137%

Question: How did the growth turn out when `NC(=O)c1cccc(-c2ccccc2N2CCCCC2)c1` was run?
Answer: 91%

Question: Which growth does the source give for `COc1cc2ncnc(Nc3ccc(C(=O)/C=C/c4ccc(C(F)(F)F)cc4F)cc3)c2cc1OC` here?
Answer: 99.7%

Question: For `CC(=O)OCCCCCNc1ccccc1`, which growth is on record?
Answer: 106%

Question: Which growth does the source give for `O=C(Nc1sc2c(c1C(=O)O)CCCC2)c1cccc(C(F)(F)F)c1` here?
Answer: 95%

Question: For `CCN1C(=O)N(CC)C2NC(SC)=NC21` (stereo unspecified), which growth is on record?
Answer: 92.3%

Question: With `C/C(=C(/c1ccccc1)c1ccc(OCC(O)CN2CCOCC2)cc1)c1ccccc1` (stereo unspecified) as the compound, how does the growth read?
Answer: 95.4%

Question: How did the growth turn out when `COc1ccc(C(=O)c2cc3c(N)c(C(=O)Nc4ccc(Br)cc4)sc3nc2C)cc1` was run?
Answer: 78.9%

Question: How did the growth turn out when `CCOC(=O)Oc1c(OC)cc(C(=O)O[C@@H]2C[C@@H]3CN4CCc5c([nH]c6cc(OC)ccc56)[C@H]4C[C@@H]3[C@H](C(=O)OC)[C@H]2OC)cc1OC` was run?
Answer: 102%

Question: With `COc1ccc(-c2nc(N/N=C/c3ccco3)nc(N3CCOCC3)c2C#N)cc1` as the compound, how does the growth read?
Answer: 87.1%

Question: `CCC(=O)c1ccc(O)c(OC)c1` was tested. Which growth did it give?
Answer: 106%

Question: With `COc1ccc(-c2nc(N=Nc3c(O)[nH]c4ccccc34)nc(N3CCOCC3)c2C#N)cc1` as the compound, how does the growth read?
Answer: 77.1%

Question: With `CCCCCCCCCCCCCCCC(=O)OC[C@@]1(O)C[C@@]23CC[C@@H]4C(C)(C)[C@H](O)CC[C@@]4(C)[C@@H]2CC[C@H]1C3` as the compound, how does the growth read?
Answer: 114%

Question: For `FC(F)(F)Oc1cccc(-c2cc(NCCCCCCNc3cc(-c4cccc(OC(F)(F)F)c4)nc4ccc(N5CCCC5)cc34)c3cc(N4CCCC4)ccc3n2)c1`, which growth is on record?
Answer: -79.3% (active)

Question: For `COc1ccc(C2=C(c3ccccc3)c3ccc(OC(C)=O)cc3OC2(C)C)cc1`, which growth is on record?
Answer: 102%

Question: How did the growth turn out when `Cc1c2c(cc[n+]1Cc1ccc(F)cc1)c1ccc(OCc3cccc(F)c3)cc1n2Cc1cccc(F)c1` was run?
Answer: -72.1% (active)

Question: With `CC1=CC2(C)/C=C(C)/C=C\CC(O)/C=C3/C=CC(=C4C(=O)OC2(CC1C)C4=O)OC3` (stereo unspecified) as the compound, how does the growth read?
Answer: 98.8%

Question: `O=C1OC(=O)C2C1CC=CC2c1ccccc1` (stereo unspecified) was tested. Which growth did it give?
Answer: 102%

Question: How did the growth turn out when `C=C(C)[C@H]1CC/C(C)=C/CC[C@]2(C)O[C@H]2CC/C(COC(=O)[C@@H](OC(C)=O)[C@H](NC(=O)c2ccccc2)c2ccccc2)=C\[C@@H]1O` was run?
Answer: 104%

Question: Which growth does the source give for `O=C(O)c1cn(C2CC2)c2cc(N3CCN(C(=O)C[n+]4cccc5ccccc54)CC3)c(F)cc2c1=O` here?
Answer: 102%

Question: How did the growth turn out when `COc1ccc(Nn2c(SCC(=O)Nc3nc(-c4ccc(Cl)cc4)cs3)nc(C)c2C)cc1` was run?
Answer: 112%

Question: Which growth does the source give for `Cn1c2c(Cl)c(Cl)ccc2c2cc(N)[nH]c(=O)c21` here?
Answer: 103%

Question: How did the growth turn out when `CC(=O)c1c[nH]c2ccc(-c3ccnc(Nc4ccc(NC(=O)c5cccc(F)c5)c(CN5CCOCC5)c4)n3)cc12` was run?
Answer: -1.47% (active)

Question: `Clc1nc(Nc2ccccc2)nc(Nc2ccccc2)n1` was tested. Which growth did it give?
Answer: 96.3%

Question: Which growth does the source give for `O=C1Nc2c(ccc(Cl)c2Cl)/C1=C/c1ccccn1` here?
Answer: 93.4%

Question: For `Cc1ccc2nc3c(cc2c1)CSc1nnc(-c2ccc[nH]c2=S)n1N3`, which growth is on record?
Answer: 99.9%

Question: For `CN1CCN(C(=O)[C@]2(C)CC[C@]3(C)CC[C@]4(C)C(=CC(=O)[C@@H]5[C@@]6(C)CCC(=O)NC(C)(C)[C@@H]6CC[C@]54C)[C@@H]3C2)CC1`, which growth is on record?
Answer: 107%

Question: `COc1ccc(-c2nn(Cc3ccccc3)c3c2-c2oncc2CC3)cc1OC` was tested. Which growth did it give?
Answer: 112%

Question: Which growth does the source give for `O=c1[nH]c2c(s1)CCCC2CN1CCCCC1` (stereo unspecified) here?
Answer: 112%

Question: How did the growth turn out when `CC(C)(C)CC(C)(C)Nc1c(-c2ccc3c(c2)OCO3)nc2cnccn12` was run?
Answer: 101%

These compounds were tested on HOP-62 NSCLC in the same assay as above. Conditions: 10 µM unless noted.

Question: `CC(C)Cc1ccc(C(C)C(=O)NCc2ccc(Cn3c(=O)sn(-c4ccc(Cl)cc4)c3=O)cc2)cc1` (stereo unspecified) was tested. Which growth did it give?
Answer: 85.7%

Question: `COc1ccc(Cn2nc3c(c2-c2cc(OC)c(OC)c(OC)c2)-c2oncc2CC3)cc1` was tested. Which growth did it give?
Answer: 96.7%

Question: For `Cc1ccc(C(c2c(O)c3cc(Br)ccc3[nH]c2=O)c2c(O)c3cc(Br)ccc3[nH]c2=O)cc1`, which growth is on record?
Answer: 77%

Question: How did the growth turn out when `CN1CCN(Cc2ccc(NC(=O)c3cncc(C#Cc4cnccc4C(F)(F)F)c3)cc2C(F)(F)F)CC1` was run?
Answer: 80.5%

Question: For `COc1ccc(/C=C/c2n[nH]c3ccc(N4CCOC4=O)cc23)cc1`, which growth is on record?
Answer: -1.37% (active)

Question: With `COc1cc2nnn3c4ncccc4c(N=O)c3c2cc1OC` as the compound, how does the growth read?
Answer: 106%

Question: Which growth does the source give for `Cc1cc2nc(-c3ccccc3)c(-c3ccccc3)nc2cc1C` here?
Answer: 111%

Question: With `Cc1ccc2[nH]c(=O)cc(-n3nncc3COc3ccc(C=O)cc3)c2c1` as the compound, how does the growth read?
Answer: 101%

Question: How did the growth turn out when `CCCOc1nc(SCCC)nc2c1cnn2-c1ccccc1` was run?
Answer: 126%

Question: For `NC(=O)c1cccc(-c2ccccc2N2CCCCC2)c1`, which growth is on record?
Answer: 99.5%

Question: Which growth does the source give for `COc1cc2ncnc(Nc3ccc(C(=O)/C=C/c4ccc(C(F)(F)F)cc4F)cc3)c2cc1OC` here?
Answer: 144%

Question: For `CC(=O)OCCCCCNc1ccccc1`, which growth is on record?
Answer: 102%

Question: Which growth does the source give for `O=C(Nc1sc2c(c1C(=O)O)CCCC2)c1cccc(C(F)(F)F)c1` here?
Answer: 104%

Question: `CCN1C(=O)N(CC)C2NC(SC)=NC21` (stereo unspecified) was tested. Which growth did it give?
Answer: 91.8%

Question: How did the growth turn out when `C/C(=C(/c1ccccc1)c1ccc(OCC(O)CN2CCOCC2)cc1)c1ccccc1` (stereo unspecified) was run?
Answer: 90.1%

Question: How did the growth turn out when `COc1ccc(C(=O)c2cc3c(N)c(C(=O)Nc4ccc(Br)cc4)sc3nc2C)cc1` was run?
Answer: 21.2%

Question: Which growth does the source give for `CCOC(=O)Oc1c(OC)cc(C(=O)O[C@@H]2C[C@@H]3CN4CCc5c([nH]c6cc(OC)ccc56)[C@H]4C[C@@H]3[C@H](C(=O)OC)[C@H]2OC)cc1OC` here?
Answer: 97.9%

Question: With `COc1ccc(-c2nc(N/N=C/c3ccco3)nc(N3CCOCC3)c2C#N)cc1` as the compound, how does the growth read?
Answer: 68.1%

Question: With `CCC(=O)c1ccc(O)c(OC)c1` as the compound, how does the growth read?
Answer: 104%

Question: Which growth does the source give for `COc1ccc(-c2nc(N=Nc3c(O)[nH]c4ccccc34)nc(N3CCOCC3)c2C#N)cc1` here?
Answer: 68%

Question: Which growth does the source give for `CCCCCCCCCCCCCCCC(=O)OC[C@@]1(O)C[C@@]23CC[C@@H]4C(C)(C)[C@H](O)CC[C@@]4(C)[C@@H]2CC[C@H]1C3` here?
Answer: 101%

Question: Which growth does the source give for `FC(F)(F)Oc1cccc(-c2cc(NCCCCCCNc3cc(-c4cccc(OC(F)(F)F)c4)nc4ccc(N5CCCC5)cc34)c3cc(N4CCCC4)ccc3n2)c1` here?
Answer: -14% (active)

Question: Which growth does the source give for `COc1ccc(C2=C(c3ccccc3)c3ccc(OC(C)=O)cc3OC2(C)C)cc1` here?
Answer: 107%

Question: How did the growth turn out when `Cc1c2c(cc[n+]1Cc1ccc(F)cc1)c1ccc(OCc3cccc(F)c3)cc1n2Cc1cccc(F)c1` was run?
Answer: -91.2% (active)

Question: With `CC1=CC2(C)/C=C(C)/C=C\CC(O)/C=C3/C=CC(=C4C(=O)OC2(CC1C)C4=O)OC3` (stereo unspecified) as the compound, how does the growth read?
Answer: 90.9%

Question: For `O=C1OC(=O)C2C1CC=CC2c1ccccc1` (stereo unspecified), which growth is on record?
Answer: 78.8%

Question: For `C=C(C)[C@H]1CC/C(C)=C/CC[C@]2(C)O[C@H]2CC/C(COC(=O)[C@@H](OC(C)=O)[C@H](NC(=O)c2ccccc2)c2ccccc2)=C\[C@@H]1O`, which growth is on record?
Answer: 97.6%

Question: For `O=C(O)c1cn(C2CC2)c2cc(N3CCN(C(=O)C[n+]4cccc5ccccc54)CC3)c(F)cc2c1=O`, which growth is on record?
Answer: 98.9%

Question: `COc1ccc(Nn2c(SCC(=O)Nc3nc(-c4ccc(Cl)cc4)cs3)nc(C)c2C)cc1` was tested. Which growth did it give?
Answer: 100%

Question: `Cn1c2c(Cl)c(Cl)ccc2c2cc(N)[nH]c(=O)c21` was tested. Which growth did it give?
Answer: 51.3%

Question: For `CC(=O)c1c[nH]c2ccc(-c3ccnc(Nc4ccc(NC(=O)c5cccc(F)c5)c(CN5CCOCC5)c4)n3)cc12`, which growth is on record?
Answer: 1.97% (active)

Question: How did the growth turn out when `Clc1nc(Nc2ccccc2)nc(Nc2ccccc2)n1` was run?
Answer: 81.5%

Question: For `O=C1Nc2c(ccc(Cl)c2Cl)/C1=C/c1ccccn1`, which growth is on record?
Answer: 88.5%

Question: Which growth does the source give for `Cc1ccc2nc3c(cc2c1)CSc1nnc(-c2ccc[nH]c2=S)n1N3` here?
Answer: 95.8%

Question: For `CN1CCN(C(=O)[C@]2(C)CC[C@]3(C)CC[C@]4(C)C(=CC(=O)[C@@H]5[C@@]6(C)CCC(=O)NC(C)(C)[C@@H]6CC[C@]54C)[C@@H]3C2)CC1`, which growth is on record?
Answer: 89.2%

Question: How did the growth turn out when `COc1ccc(-c2nn(Cc3ccccc3)c3c2-c2oncc2CC3)cc1OC` was run?
Answer: 120%

Question: For `O=c1[nH]c2c(s1)CCCC2CN1CCCCC1` (stereo unspecified), which growth is on record?
Answer: 83.7%

Question: For `CC(C)(C)CC(C)(C)Nc1c(-c2ccc3c(c2)OCO3)nc2cnccn12`, which growth is on record?
Answer: 97.9%
